High-throughput results deposited in PubChem by National Center for Advancing Translational Sciences (NCATS).
In the library only some 0.5% were active in any assay of this set; here they are far more common.
EPAC1 ag: activates human EPAC1 exchange factor | Potency, µM (highest dose often 154 µM), for inactives: at the top dose activation, most hits filed as activators | 360,000 compounds, 0.073% hits | EPAC1 agonist qHTS, biochemical assay; response scale: 100% = response to 6.5 mM cAMP | O95398; further: potency means the concentration at half of the fitted maximal effect; nearly all actives have a fitted effect of over 60% in size
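Multi-concentration qHTS readout: loss of Rap1B-bound BODIPY-GDP fluorescence driven by 100 nM EPAC1 with excess GDP (50 uM), monitored kinetically at room temperature; agonist response expressed relative to 6.5 mM cAMP.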
EPAC1 antagonist: blocks human EPAC1 exchange factor. Potency, µM (top dose mostly 115 µM), for the others: top-dose activity change, negative = inhibition, hits mostly inhibitors. EPAC1 GEF assay, Rap1b-BODIPY-GDP exchange fluorescence. 360,000 compounds, 0.14% hits. O95398;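 further: potency means the concentration at half of the fitted maximal effect; plate controls were vehicle for no effect and positive control for full effect; nearly all actives have a fitted effect of over 50% in size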
TSHR antag: blocks TSH signaling through the human TSH receptor. 330,000 compounds, 0.2% hits. TSHR-expressing cells, TSH-stimulated cAMP HTRF, 2 h; active compounds read low. activity change, negative = inhibition, % at 11.5 µM. AID 504810. P16473;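 active means activity change below a set negative limit, meaning inhibition stronger than a set level, cut at about -70% in these data; inconclusive means activity change between two set negative limits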; further: on the % scale 0 is the no-effect control and ±100 the full control effect
Target sequence (P16473 whole entry, looked up): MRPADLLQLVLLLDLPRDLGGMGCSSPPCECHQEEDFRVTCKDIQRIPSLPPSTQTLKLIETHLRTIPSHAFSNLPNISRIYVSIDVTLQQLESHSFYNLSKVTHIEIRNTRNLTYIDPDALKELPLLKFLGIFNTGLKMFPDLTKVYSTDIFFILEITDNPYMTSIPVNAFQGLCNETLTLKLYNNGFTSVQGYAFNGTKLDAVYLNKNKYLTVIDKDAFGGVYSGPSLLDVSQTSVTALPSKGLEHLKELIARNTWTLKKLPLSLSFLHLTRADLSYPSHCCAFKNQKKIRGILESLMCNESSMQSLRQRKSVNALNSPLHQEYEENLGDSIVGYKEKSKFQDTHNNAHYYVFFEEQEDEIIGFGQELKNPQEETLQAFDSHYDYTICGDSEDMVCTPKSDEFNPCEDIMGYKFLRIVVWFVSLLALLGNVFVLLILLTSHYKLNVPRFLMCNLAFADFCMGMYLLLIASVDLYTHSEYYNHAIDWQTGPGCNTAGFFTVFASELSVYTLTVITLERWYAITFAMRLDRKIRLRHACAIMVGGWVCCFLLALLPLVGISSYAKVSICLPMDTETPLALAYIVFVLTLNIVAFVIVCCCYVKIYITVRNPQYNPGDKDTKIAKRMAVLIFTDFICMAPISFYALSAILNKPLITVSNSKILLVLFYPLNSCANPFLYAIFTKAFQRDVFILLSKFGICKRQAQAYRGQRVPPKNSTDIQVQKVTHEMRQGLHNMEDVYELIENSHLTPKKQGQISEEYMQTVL
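Inhibition of cAMP made by TSHR-expressing cells under TSH stimulation (4nM final, EC80; 2 h, 37 deg C) is quantified with a one-step lysis HTRF kit, anti-cAMP cryptate versus cAMP-d2.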
EPAC2 agonist: activates human EPAC2 exchange factor; EPAC2 activation, biochemical qHTS; response scale: 100% = 6.5 mM cAMP response; Potency, µM (top dose mostly 154 µM), without a hit: at the top dose activation, actives largely listed as activators; Q8WZA2; 360,000 compounds, 0.079% hits; further: potency means the concentration at half of the fitted maximal effect; nearly all actives have a fitted effect of over 50% in size
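qHTS, titration series. 100 nM EPAC2 / 250 nM Rap1B-BODIPY-GDP / 50 uM GDP; RT; ex 480/em 540 nm, 5-min reads to 30 min. Norm. to 6.5 mM cAMP = activation.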
PTHR1 ag: PTHR1 (human) receptor agonism; Potency, µM (series often up to 115 µM), without a hit: at the highest dose activation, actives largely listed as activators; 410,000 compounds, 0.075% hits; HEK293 GP2 PTHR1 cells, GloSensor cAMP luminescence, 1 h; Q03431; further: potency means the concentration at half of the fitted maximal effect; nearly all actives have a fitted effect of over 55% in size
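HEK-293-derived GP2 cells expressing PTHR1 and a GloSensor cAMP reporter, 3,000/well, plated overnight, given luciferin plus IBMX (each 0.5 mM as added) for 1 h at 37 °C, then compound for 1 h at 37 °C. Luminescence was read after 15 min at room temperature.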
EPAC2 antag: blocks human EPAC2 exchange factor; Q8WZA2; EPAC2 GEF exchange of Rap1B-BODIPY-GDP, fluorescence; Potency, µM (highest dose often 114 µM), for the others: at the highest dose activity, negative = inhibition, most hits filed as inhibitors; 360,000 compounds, 0.18% hits; AID 720708; further: potency means the concentration at half of the fitted maximal effect; on the % scale 0 is the no-effect control and ±100 the full control effect; nearly all actives have a fitted effect of over 45% in size
* marks the source's active call; other numbers are inactive results; i = inactive; ? = inconclusive; nt = no result shown; [ ] = dose if it differs, or a comment. Unless noted, the call rests on the fitted dose curve; in most records, active means well fitted curve in the direction sought with a large enough effect; inconclusive means small, poorly fitted or top-dose-only effect, or another doubt; inactive means no such curve, though single readings can be large; an effect the other way counts as inactive or inconclusive.

SMILES	EPAC1 ag	EPAC1 antagonist	TSHR antag	EPAC2 agonist	PTHR1 ag	EPAC2 antag
C/C(=N\NC(=O)c1cc(O)ccc1O)c1cccc(NC(=O)c2cccc(Cl)c2)c1	-1%	?	-2	8%	i	6%
CCCC(=O)NC(c1ccc(Cl)cc1Cl)c1ccc2cccnc2c1O (stereo not drawn)	3%	-13%	-15	4%	-2%	-13%
N#C/C(=C\c1ccc(C(=O)O)cc1)c1nc2sc3c(c2c(=O)[nH]1)CCCC3	32µM*	206%	8	56µM*	5%	158%
COc1ccc(C(=O)Nc2nc(-c3ccc([N+](=O)[O-])cc3)c(-c3ccc(OC)cc3)s2)cc1	112µM*	457%	-24	100µM*	i	136%
Cc1ccc(S(=O)(=O)c2ccc([N+](=O)[O-])cn2)cc1	-10%	-23%	-16	4%	-22%	6%
Nc1nc2nc[nH]c2c(=O)[nH]1	0%	-15%	-71*	4%	-9%	8%
O=C(O)c1ccc(S(=O)(=O)/N=C2\C=C(Nc3ccccc3F)C(=O)c3ccccc32)cc1	5%	22µM*	?	30%	-37%	?
Cc1cccc2c1NC(=O)C2(c1ccc(O)cc1)c1ccc(O)cc1	2%	-8%	-81*	0%[15.6 µM]	i	-63%
O=C(CSc1nnnn1-c1ccccc1)Nc1ncc(Cc2ccccc2Cl)s1	12%	-13%	12	2%	i	1%
CCN1C(=O)/C(=C/C=C2/SCCN2C)SC1=S	100µM*	-6%	1	35µM*	-9%	-4%
Cc1ccc(CNC(=O)Cc2c(C)c3c(cc(C)c4c(C)coc43)oc2=O)cc1	nt	nt	nt	nt	16µM*	nt
Cc1nc2ccc(NC(=O)[C@H](C)N3C(=O)C4CC=CCC4C3=O)cc2s1 (stereo partly drawn)	3%	-3%	-7	4%	i	0%
Oc1c(Br)cc(/C=N/n2c(-c3ccccc3)n[nH]c2=S)c(O)c1Br	1%	-14%	-11	6%	-31%	0%
Nc1ccn(Cc2ccccc2F)n1	6%	1%	-72*	1%	i	3%
CC(=O)c1ccc(NC(=O)CSc2nnc3ccc(-c4ccc(Cl)cc4)nn23)cc1	nt	nt	nt	nt	-9%	nt
COC(=O)c1sc(-c2ccc(C(C)(C)C)cc2)cc1NC(=O)c1ccccc1C(=O)O	-25%	56µM*	-23	-4%	-21%	-9%
O=C1S/C(=C\c2ccc(N3CCOCC3)o2)C(=O)N1Cc1ccc(F)cc1	7%	1%	7	112µM*	-20%[57.5 µM]	-3%
Cc1nc(SCC(=O)N2CCN(c3ccccc3)CC2)n[nH]1	4%	-3%	-89*	3%	i	-4%
FC(F)(F)c1cc(-c2cccc(Br)c2)nc2ncnn12	nt	nt	nt	nt	-15%	nt
COc1cc(CNc2ccc(O)cc2)cc(Br)c1OCc1ccccc1F	-1%	28µM*	7	3%	-46%	?
O=C(O)/C=C\C(=O)Nc1ccccc1C#Cc1ccccc1	4%	-29%	-9	4%	-13%[57.5 µM]	-5%
COc1ccc(-c2oc3ncn4nc(-c5ccccc5Br)nc4c3c2-c2ccc(OC)cc2)cc1	nt	nt	nt	nt	i	nt
Cc1ccc(C(NC(=O)C(C)C)c2cc([N+](=O)[O-])c3cccnc3c2O)cc1 (stereo not drawn)	-6%	50µM*	-35	-10%	-10%	0%
CCn1c(=O)c(C(=O)Nc2ccccc2C)c(O)c2ccccc21	3%	-6%	-9	10%	i	2%
COCCCn1cc(CN2CC(N3CCN(Cc4cccc(C)c4)CC3)CS2(=O)=O)nn1 (stereo not drawn)	-4%	8%	nt	10%	i	2%
SMILES	EPAC1 ag	EPAC1 antagonist	TSHR antag	EPAC2 agonist	PTHR1 ag	EPAC2 antag
O=C1/C(=C\c2ccc(Br)cc2)SC(=S)N1NS(=O)(=O)c1ccccc1	-5%	?	-8	-12%	i	18µM*
NC(=O)C1CCN(CC(=O)Nc2cc(Cl)ccc2Oc2ccccc2)CC1	6%	-8%	-5	3%	-17%	-16%
Cc1ccc(CNS(=O)(=O)c2ccc(CN3C(=O)c4cccnc4C3=O)s2)o1	13%	-12%	-89*	5%	-2%	0%
Cc1[nH]c2ccc(C(=O)OC(C)C(=O)N(C)c3ccccc3)cc2c1C (stereo not drawn)	28µM*	-11%	3	-5%	-47%	-7%
NC(=S)c1ccc[n+]([C@@H]2O[C@@H](COP(=O)([O-])OP(=O)(O)OC[C@H]3O[C@@H](n4cnc5c(N)ncnc54)[C@H](OP(=O)(O)O)[C@@H]3O)C(O)C2O)c1 (stereo partly drawn)	nt	nt	-12	nt	nt	nt
CN(CC(=O)Nc1cccc(F)c1)CC(=O)NC(c1ccccc1)c1ccccc1	7%	-21%	-7	19%	-44%	-11%
CC(=O)c1ccc(N(C(=O)CNC(=O)c2ccco2)C(C(=O)NC2CCCC2)c2ccncc2)cc1 (stereo not drawn)	3%	3%	-93*	0%	i	6%
Cc1ccc2oc(=O)c3cc(C(=O)Nc4ccccc4C(N)=O)sc3c2c1	nt	nt	nt	nt	-7%	nt
CN1C(=O)c2cccc3c(Cl)ccc(c23)C1=O	-1%	6%	-8	8%	i	1%
CCCC1C2CN(C(C)C)CC=C2C(C#N)=C(N)C1(C#N)C#N (stereo not drawn)	63µM*	?	-13	56µM*	-35%[57.5 µM]	35µM*
CC(=O)N1c2ccc(S(=O)(=O)NCCC(=O)Nc3ccc(C)c(Cl)c3)cc2CC1C (stereo not drawn)	0%	14%	-2	1%	i	-2%
Cc1ccc(-n2sc3cc(F)ccc3c2=O)c(C)c1	-2%	-6%	nt	2%	-55%	-26%
Cc1ccc(CN2C(=O)c3ccccc3Sc3ccc(C(=O)NCCCN4CCOCC4)cc32)cc1	-9%	-13%	-138*	10%	23%	4%
Cc1cc2nc3c(=O)[nH]c(=O)[nH]c3nc2c([N+](=O)[O-])c1N	89µM*	15%	15	12%	i	33%
COc1ccccc1N1C(=O)c2cccc3c(Cl)ccc(c23)C1=O	-1%	-1%	-98*	16%	-9%	-29%
N/C(Cc1ccc([N+](=O)[O-])cc1)=N\OC(=O)Cc1ccc(Cl)cc1	5%	-15%	-77*	-1%	i	2%
Nc1nc(SCC(=O)Nc2cc(Cl)c(Cl)cc2Cl)n[nH]1	-6%	-10%	-74*	-4%	-13%	-7%
CCOC(=O)c1c(-c2ccccc2)csc1NC(=O)c1cc(-c2cccc(Cl)c2)on1	nt	nt	nt	nt	i	nt
